Source: PubChem BioAssay (NCI)
About 79,000 compounds went through this panel and 15% of them were active in at least one assay; those are over-represented in the sample as a whole. No stated cut-off is given here; in the data, active means growth inhibition above about 70%; inactive means the rest.

Columns and labels:
[1] = NCI Yeast Anticancer Drug Screen. Data for the rad50 strain (AID 155);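 further: 0% = growth of vehicle-only cultures of the same strain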; details: S. cerevisiae rad50 strain growth inhibition; at 50.0 µM; stronger effect = higher value
In short: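 Readout: growth inhibition relative to vehicle-treated cultures. Compound exposure was carried out in a genetically defined yeast strain deficient in DNA damage repair.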

[2] = NCI Yeast Anticancer Drug Screen. Data for the mec2-1 strain (AID 157); details: S. cerevisiae mec2-1 strain, at 50.0 µM, stronger effect = higher value
In short: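 Growth inhibition is read against vehicle-treated controls after compound exposure of the mec2-1 yeast strain, which is defective in DNA damage repair or cell cycle control.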

[3] = NCI Yeast Anticancer Drug Screen. Data for the sgs1 mgt1 strain (AID 161);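 further: 0% = growth of cultures given vehicle only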; details: S. cerevisiae sgs1 mgt1 strain, at 50.0 µM, stronger effect = higher value
In short: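 Compounds are added to genetically altered yeast, and growth is compared with cultures given vehicle alone to give percent inhibition.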

[4] = NCI Yeast Anticancer Drug Screen. Data for the cln2 rad14 strain (AID 165);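 further: 0% = growth equal to vehicle treated cultures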; details: S. cerevisiae cln2 rad14 strain, at 50.0 µM, stronger effect = higher value
In short: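 Growth inhibition, relative to vehicle-treated controls, is the read-out. The test organism is a yeast strain with defined genetic alterations, cln2 rad14.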

[5] = NCI Yeast Anticancer Drug Screen. Data for the bub3 strain (AID 167); details: S. cerevisiae bub3 mutant strain, at 50.0 µM, stronger effect = higher value
In short: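 Readout: yeast growth inhibition, expressed relative to vehicle-only wells. The test organism is a mutant strain from a panel with lesions in DNA repair or checkpoint genes.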

[6] = NCI Yeast Anticancer Drug Screen. Data for the mlh1 rad18 strain (AID 175); details: S. cerevisiae mlh1 rad18 strain growth inhibition; at 50.0 µM; stronger effect = higher value
In short: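 Cells of a genetically altered yeast strain, deficient in DNA damage repair, were treated with compound. Their growth was then compared with that of vehicle-treated cultures to give inhibition.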

Measured: growth inhibition

Cc1cc(Cl)cc(Cl)c1OCC(=O)Nc1ccc(Cl)cc1
inactive: [1] 6.45% | [2] 2.45% | [3] 8.5% | [4] 4% | [5] 21.9% | [6] -7.7%

COc1ccc(C)cc1NC(=O)/C=C/c1ccccc1
inactive: [1] 1.6% | [2] -6.6% | [3] -6.5% | [4] 16.2% | [5] 30.8% | [6] -7.65%

COC(=O)c1ccccc1NC(OC)c1cccc([N+](=O)[O-])c1 (centres undefined)
inactive: [1] 18.6% | [2] 13.4% | [3] 12.1% | [4] 17.7% | [5] 12.6% | [6] 5.55%

Clc1ccc(N=C2c3ccccc3CN2c2ccc(Cl)cc2)cc1
inactive: [1] -32.6% | [2] -20.1% | [3] -14.4% | [4] -4.85% | [5] -22.3% | [6] -13.9%

Cc1nc2c(c(-c3ccccc3)n1)Cc1ccccc1O2
inactive: [1] -4.05% | [2] -12.4% | [3] 7.55% | [4] -10.5% | [5] 25.8% | [6] 0%

CCc1ccccc1NC(=O)Nc1cc(C)ccn1
inactive: [1] 25.6% | [2] 12.9% | [3] 21.8% | [4] 21.3% | [5] 32% | [6] 27.9%

Cc1ccc([N+](=O)[O-])cc1NC(=O)C(=O)C1CCC2=C(Sc3ccccc3N2)C1=O (centres undefined)
inactive: [1] 0.5% | [2] -16.9% | [3] -9.45% | [4] -17.9% | [5] -0.4% | [6] -5.85%

COc1ccc2c(=O)c(O)c(-c3ccc(OC)c(OC)c3)oc2c1
inactive: [1] 12.7% | [2] 5.35% | [3] -18.6% | [4] -9.1% | [5] -1.25% | [6] 18.4%

CCOP(=O)(OCCN(C)C)C(c1ccccc1)c1ccccc1 (centres undefined)
inactive: [1] 19.9% | [2] -3.85% | [3] -10.8% | [4] -6.25% | [5] -9.75% | [6] 34.6%

O=C(/C=C/c1ccccc1)/C=N/N1C(=S)N(c2ccccc2)C(=Nc2ccccc2)C1=Nc1ccccc1
inactive: [1] -7.4% | [2] -15.8% | [3] -12.9% | [4] -20.2% | [5] -20.1% | [6] -21.6%

COc1cc([C@H]2Oc3cc([C@H]4Oc5cc(O)cc(O)c5C(=O)[C@@H]4O)ccc3O[C@@H]2CO)ccc1O
inactive: [1] 3.15% | [2] 0.55% | [3] 11.8% | [4] -36.4% | [5] 15.5% | [6] 6.05%

CN1COc2c3c(c4ccccc4c2C1)CN(C)CO3
inactive: [1] 7.1% | [2] 2.35% | [3] 1.2% | [4] -16.9% | [5] 6.35% | [6] -0.3%

N#Cc1cccc(Nc2ccccc2SSc2ccccc2Nc2cccc(C#N)c2)c1
inactive: [1] 13.1% | [2] 7.6% | [3] 17.5% | [4] -7.4% | [5] 3.95% | [6] 12.8%

COc1ccc(-c2cc(-c3ccccc3)n(C3OCC(OC(C)=O)C(OC(C)=O)C3OC(C)=O)c(=S)c2C#N)cc1 (centres undefined)
inactive: [1] 12.1% | [2] 18.9% | [3] -12.7% | [4] 4.55% | [5] -3.6% | [6] 32.4%

COC1=CC(=C(C#N)C(=Nc2ccccc2)SC)C=C(OC)C1=O
inactive: [1] 34.1% | [2] 19.1% | [3] 48.9% | [4] 15.3% | [5] 20.6% | [6] 43.6%

CC(=O)OCC(OC(C)=O)C(OC(C)=O)C(/C=C/[N+](=O)[O-])OC(C)=O (centres undefined)
inactive: [1] 9.9% | [2] 3.65% | [3] 2.4% | [4] -24.6% | [5] -3.4% | [6] -2.05%

O=c1[nH]c(N2CCN(c3ccccc3)CC2)nc2cc3ccccc3cc12
inactive: [1] 2.55% | [2] -10.6% | [3] -13.6% | [4] -26.8% | [5] -5.15% | [6] -16.9%

C/C(=N/Nc1ccc([N+](=O)[O-])cc1[N+](=O)[O-])C(CC(C(=O)NCc1ccccc1)/C(C)=N\Nc1ccc([N+](=O)[O-])cc1[N+](=O)[O-])C(=O)NCc1ccccc1 (centres undefined)
inactive: [1] 5.25% | [2] -16.5% | [3] -0.1% | [4] -5.05% | [5] 21.1% | [6] 11.8%

O=C(O)c1cc2cc(O)ccc2[nH]1
inactive: [1] 2.6% | [2] 3.6% | [3] 20.9% | [4] 3% | [5] 10.4% | [6] -5.25%

COc1cccc(-c2nc(-c3cnccn3)n(C3OC(CO)C(O)C3O)n2)c1 (centres undefined)
inactive: [1] -16.4% | [2] -22.4% | [3] -12.8% | [4] 11.6% | [5] -45% | [6] -22.6%

COc1ccc([N+](=O)[O-])c2ccc(=O)oc12
inactive: [1] -9.9% | [2] 5.2% | [3] -4.1% | [4] -0.35% | [5] 4.75% | [6] 9.9%

CCCCCCCCCCCC(=O)O (tested in a mixture with another compound)
inactive: [1] -15.7% | [2] 7.5% | [3] -41.6% | [4] -39.9% | [5] -32.6% | [6] -13.5%

Cc1cc(O)c(C(C)C)cc1S(=O)(=O)O
inactive: [1] 0.7% | [2] 0.2% | [3] 3.75% | [4] -1.5% | [5] 3.25% | [6] 5.15%

O=C(NCc1ccco1)Nc1ccc(Cl)cc1
inactive: [1] -29.5% | [2] -0.8% | [3] 0.6% | [4] -51.4% | [5] 14.5% | [6] -2.7%

COc1cc(C(=O)OCCOC(=O)c2ccc(O)c(OC)c2)ccc1O
inactive: [1] 45.4% | [2] 13.8% | [3] 25.4% | [4] -25.5% | [5] 51.7% | [6] 40.5%

Cc1ccc(S(=O)(=O)N/N=C/c2cc([N+](=O)[O-])cc(I)c2O)cc1
inactive: [1] 2.35% | [2] -3.6% | [3] -4.5% | [4] -50.4% | [5] -10.6% | [6] 4.2%

NNC(=O)c1ccc(OCc2nc3ccccc3[nH]2)cc1
inactive: [1] -14.8% | [2] -31.9% | [3] 1.2% | [4] 5.1% | [5] -87.2% | [6] -18.7%

N#C/C(=C\NC(=S)Nc1ccc(S(=O)(=O)Nc2nccs2)cc1)C(=O)c1ccc2ccccc2c1
inactive: [1] 7.7% | [2] 1.8% | [3] 14.3% | [4] -9.75% | [5] -8% | [6] 16.4%

O=C(NNC(=O)c1cccc(Br)c1)c1ccccc1
inactive: [1] 4.05% | [2] -37.6% | [3] -0.1% | [4] 5.65% | [5] -7.15% | [6] -3.15%

CCc1cccc(C)c1NC(=O)C(=O)CC(=O)c1ccc(Cl)cc1Cl
inactive: [1] 26.9% | [2] 14.8% | [3] 7.65% | [4] -35.4% | [5] 2.15% | [6] 27.2%

CC(=O)NC1=CC(=O)c2cc(C)cc(O)c2C1=O
inactive: [1] 23.3% | [2] 21.9% | [3] 20.1% | [4] 16.2% | [5] 28.1% | [6] -14.6%

COc1c(C)cc(-c2cc(C)c(OC)c(C)c2)cc1C
inactive: [1] -3.45% | [2] 8.05% | [3] 1.7% | [4] 9.4% | [5] -8.8% | [6] -3.55%

C=CCc1ccc(OC(=O)Nc2ccc(S(=O)(=O)NC3CCCCC3)cc2)c(OC)c1
inactive: [1] 33.7% | [2] 8.85% | [3] 44.7% | [4] 33.1% | [5] 11.8% | [6] 44.4%

Clc1ccc(N=CNc2ccc(Cl)cc2)cc1
inactive: [1] -10.2% | [2] -2.85% | [3] -6.55% | [4] -14.2% | [5] 43.2% | [6] -2.35%

CCCCC(C(=O)O)C1CCCCC1 (centres undefined)
inactive: [1] -12.3% | [2] 17.4% | [3] 23.4% | [4] -11.9% | [5] -12.2% | [6] -1%

COc1cc(CO)c(CO)cc1OC
inactive: [1] -5.05% | [2] -3.2% | [3] -5.65% | [4] -10.8% | [5] 4% | [6] -8.95%

O=c1[nH]c2cc(Cl)ccc2nc1/C=C(\O)c1ccc(F)cc1
inactive: [1] 23.1% | [2] 17.6% | [3] 17.2% | [4] 8.2% | [5] -6.3% | [6] 27.4%

Cn1ncc2c(=S)nc[nH]c21
inactive: [1] -15.2% | [2] -4.9% | [3] -2.5% | [4] -18.2% | [5] 2.65% | [6] -13.8%

CC(=O)C(=Cc1c[nH]c2ccccc12)C(C)=O
inactive: [1] 31.7% | [2] 13.7% | [3] 38.4% | [4] 9.65% | [5] 35.4% | [6] 31.6%
